Test results published in PubChem BioAssay (NCI).
About 83,000 compounds went through this panel and 20% of them were active in at least one assay; those are over-represented in the sample as a whole.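 The endpoint reported here, percent growth, reads 100 for growth as untreated, 0 for no net growth and -100 for all cells dead.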 Values without a mark were called inactive. Active and inactive are the calls of the source. How the source made its calls: active means growth percent below 10; inactive means the rest.

Key:
Experiment in all cases: NCI-60 one-dose screen, 48 h (100 = growth as untreated, 0 = no growth, -100 = all killed)
NCI-H23 lung = settings: 10 µM unless noted
NCI-H226 lung = settings: 10 µM unless noted
NCI-H322M lung = settings: 10 µM unless noted
HOP-62 NSCLC = settings: 10 µM unless noted
NCI-H460 lung = settings: 10 µM unless noted
HOP-92 NSCLC = settings: 10 µM
NCI-H522 lung = settings: 10 µM unless noted
A549/ATCC NSCLC = settings: 10 µM unless noted
786-0 renal = settings: 10 µM unless noted
COLO 205 colon = settings: 10 µM unless noted
DU-145 prostate = settings: 10 µM unless noted
K-562 leukemia = settings: 10 µM unless noted
MALME-3M melanoma = settings: 10 µM unless noted
MDA-MB-231 breast = settings: 10 µM unless noted
RXF 393 renal = settings: 10 µM unless noted
SF-268 CNS = settings: 10 µM unless noted
SF-295 CNS = settings: 10 µM unless noted
SF-539 CNS = settings: 10 µM unless noted
UACC-257 melanoma = settings: 10 µM unless noted

Row | Compound | growth (NCI-H23 lung) [%] | growth (NCI-H226 lung) | growth (NCI-H322M lung) | growth (HOP-62 NSCLC) | growth (NCI-H460 lung) | growth (HOP-92 NSCLC) | growth (NCI-H522 lung) | growth (A549/ATCC NSCLC) | growth (786-0 renal) | growth (COLO 205 colon) | growth (DU-145 prostate) [%] | growth (K-562 leukemia) | growth (MALME-3M melanoma) | growth (MDA-MB-231 breast) | growth (RXF 393 renal) | growth (SF-268 CNS) [%] | growth (SF-295 CNS) | growth (SF-539 CNS) | growth (UACC-257 melanoma)
1 | CN1CCN(c2ccc(/C=N/n3cnc4oc(-c5ccccc5)cc4c3=N)cc2)CC1 | 93.6 | 87.5% | 91.1% | 84.2% | 99.6% | 61.4% | 84.4% | 75.1% | 52.8% | 63.5% | 100 | 6.36% (active) | 113% | 65.3% | -5.53% (active) | 92.5 | 99.6% | 84.9% | 96.7%
2 | O=C(CSc1nnc(-c2ccc(Cl)cc2)n1-c1ccccc1)Nc1ccc(Br)cc1 | 35.9 | -27.7% (active) | 0.91% (active) | -11.9% (active) | 5.77% (active) | -37.7% (active) | 12.1% | 4.69% (active) | -83% (active) | 51.9% | 41.2 | 40.5% | -3.16% (active) | -29.8% (active) | -31.6% (active) | 42.2 | -34.3% (active) | -66.7% (active) | 50.3%
3 | O=C(Cn1cc(-c2ccccc2)nn1)Nc1nc(-c2ccc(Cl)cc2)cs1 | 97.7 | 106% | 100% | 108% | 109% | 130% | 88.2% | 103% | 88.6% | 117% | 108 | 98% | 90.4% | 104% | 135% | 113 | 77.7% | 108% | 98.9%
4 | NS(=O)(=O)c1ccc(-n2cc(CN3CCNCC3)nn2)cc1 | 106 | 101% | 113% | 102% | 108% | 113% | 98.4% | 110% | 99.4% | 116% | 111 | 95.9% | 112% | 105% | 111% | 102 | 106% | 98.7% | 111%
5 | O=S(=O)(Oc1ccc(-c2nnc(Nc3ccccc3)s2)cc1)C(F)(F)C(F)(F)C(F)(F)C(F)(F)C(F)(F)C(F)(F)F | 100 | 99.6% | 113% | 103% | 103% | 101% | 95.9% | 101% | 108% | 104% | 107 | 94.4% | 108% | 86.9% | 102% | 100 | 105% | 97.7% | 96.8%
6 | N#Cc1c(NC(=O)c2cccc(C(F)(F)F)c2F)sc2c1CCC(=O)C2 | 11 | -23.9% (active) | 35.1% | 19.4% | 9.08% (active) | -66.1% (active) | 3.71% (active) | 12.3% | 14.8% | -8.77% (active) | 24.6 | 1.31% (active) | -21.6% (active) | -48% (active) | -67.1% (active) | 11.2 | -19.4% (active) | -41.8% (active) | -36.3% (active)
7 | O=C1Nc2ccccc2/C1=C/c1ccc(COCC2CO2)n1-c1ccc(O)cc1 (stereo unspecified) | 100 | 109% | 107% | 105% | 113% | 124% | 93.5% | 104% | 103% | 116% | 111 | 107% | 62.9% | 94.9% | – | 98.7 | 109% | 96.8% | 102%
8 | Cc1ccc(-c2nn(-c3ccccc3)cc2/C=C/C(=O)c2ccc(NC(=O)CCCCCCC(=O)NO)cc2)cc1 | 93.6 | 95.8% | 83.9% | 86.4% | 68.1% | 96.4% | 40.4% | 76.9% | 56.8% | 96.2% | 79.1 | 43.2% | 122% | 78.6% | -2.12% (active) | 81.8 | 88% | 82.5% | 82.3%
